The record followed here is PubChem BioAssay (NCATS).

The nature of assay [1]: Quantitative High-Throughput drug screen in 47 multiple myeloma cell lines against the NCATS MIPE library collection: KMS34_JCRB cell viability assay (AID 1918985). Also: potency is read from the fitted curve at half-maximal effect; nearly all actives have a fitted effect of over 40% in size. An outline of the steps: (§1)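 Viability after 48 h drug exposure was measured as ATP-dependent luminescence. Cells, 500 per well, sat at 37 °C under 5% CO2; DMSO wells set 100%, media-only wells 0%.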
A short description of assay [2]: Quantitative High-Throughput drug screen in 47 multiple myeloma cell lines against the NCATS MIPE library collection: OCIMY7_PLB cell viability assay (AID 1918987). Also: potency is read from the fitted curve at half-maximal effect; nearly all actives have a fitted effect of over 65% in size. Put shortly: as §1
A short description of assay [3]: Quantitative High-Throughput drug screen in 47 multiple myeloma cell lines against the NCATS MIPE library collection: OPM1_PLB cell viability assay (AID 1918989). Also: potency is read from the fitted curve at half-maximal effect; nearly all actives have a fitted effect of over 40% in size. An outline of the steps: as §1
The nature of assay [4]: Quantitative High-Throughput drug screen in 47 multiple myeloma cell lines against the NCATS MIPE library collection: U266_ATCC cell viability assay (AID 1919864). Also: potency is read from the fitted curve at half-maximal effect; nearly all actives have a fitted effect of over 35% in size. Put shortly:
as §1

Assay [5] is described as follows: Quantitative High-Throughput drug screen in 47 multiple myeloma cell lines against the NCATS MIPE library collection: XG6_PLB cell viability assay (AID 1919865). Also: potency is read from the fitted curve at half-maximal effect; nearly all actives have a fitted effect of over 40% in size. An outline of the steps:
as §1

A short description of assay [6]: Quantitative High-Throughput drug screen in 47 multiple myeloma cell lines against the NCATS MIPE library collection: XG1_PLB cell viability assay (AID 1919866). Also: potency is read from the fitted curve at half-maximal effect; nearly all actives have a fitted effect of over 35% in size. An outline of the steps: as §1
The nature of assay [7]: Quantitative High-Throughput drug screen in 47 multiple myeloma cell lines against the NCATS MIPE library collection: VP6_DJ cell viability assay (AID 1919867). Also: potency is read from the fitted curve at half-maximal effect; nearly all actives have a fitted effect of over 40% in size. Put shortly:
as §1

Assay [8] in a line: Quantitative High-Throughput drug screen in 47 multiple myeloma cell lines against the NCATS MIPE library collection: UTMC2_PLB cell viability assay (AID 1919868). Also: potency is read from the fitted curve at half-maximal effect; nearly all actives have a fitted effect of over 55% in size. The conditions noted are these: CellTiter-Glo ATP luminescence, 48 h; viability (% of DMSO control): at 45.8 µM (top of the series) unless noted. Put shortly: as §1
A short description of assay [9]: Quantitative High-Throughput drug screen in 47 multiple myeloma cell lines against the NCATS MIPE library collection: PE2_PLB cell viability assay (AID 1919869). Also: potency is read from the fitted curve at half-maximal effect; nearly all actives have a fitted effect of over 35% in size. An outline of the steps:
as §1

The nature of assay [10]: Quantitative High-Throughput drug screen in 47 multiple myeloma cell lines against the NCATS MIPE library collection: PCM6_Riken cell viability assay (AID 1919870). Also: potency is read from the fitted curve at half-maximal effect; nearly all actives have a fitted effect of over 30% in size. An outline of the steps:
as §1

Assay [11] is described as follows: Quantitative High-Throughput drug screen in 47 multiple myeloma cell lines against the NCATS MIPE library collection: KMS11_JCRBsus cell viability assay (AID 1919873). Also: potency is read from the fitted curve at half-maximal effect; nearly all actives have a fitted effect of over 50% in size. An outline of the steps: as §1
Assay [12] can be described thus: Quantitative High-Throughput drug screen in 47 multiple myeloma cell lines against the NCATS MIPE library collection: KMS28BM_JCRB cell viability assay (AID 1919874). Also: potency is read from the fitted curve at half-maximal effect; nearly all actives have a fitted effect of over 35% in size. An outline of the steps:
as §1

Assay [13] in a line: qHTS drug screen for cell cycle checkpoint inhibitors in PARPi-resistant BRCA-mutant ovarian cancer cell lines. (AID 1963452; calls by dose curve). The conditions noted are these: PEO1/OlaR viability, CellTiter-Glo luminescence, 96 h, stronger effect = lower value. An outline of the steps:
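PEO1, PEO4 and PEO1/OlaR ovarian cancer cells, 600 per well, exposed 96 h at 37C to a dilution series. Viability read by CellTiter-Glo luminescence, normalized to DMSO and empty wells; activity summarized as Z-AUC.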
In general terms: In qHTS, concentration-response curves come from the screen itself.

A short description of assay [14]: Quantitative High-Throughput drug screen in 47 multiple myeloma cell lines against the NCATS MIPE library collection: SKMM1_PLB cell viability assay (AID 1919863). The conditions noted are these: SKMM1 myeloma viability, CellTiter-Glo ATP, 48 h; viability: stronger effect = lower value. An outline of the steps: as §1
(Cellular ATP, detected with luciferase, serves as a proxy for viable cell number.)

Assay [15] in a line: Quantitative High-Throughput drug screen in 47 multiple myeloma cell lines against the NCATS MIPE library collection: OPM2_DSMZ cell viability assay (AID 1919872). Also: potency is read from the fitted curve at half-maximal effect; nearly all actives have a fitted effect of over 30% in size. Put shortly: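 CellTiter-Glo ATP luminescence gave viability after 48 h compound treatment at 37C of 500 multiple myeloma cells per well. Normalisation used DMSO-only wells as 100% and media-only wells as 0% viability; primary qHTS of approved and investigational drugs.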

A short description of assay [16]: Quantitative High-Throughput drug screen in 47 multiple myeloma cell lines against the NCATS MIPE library collection: RPMI8226_ATCC cell viability assay (AID 1919871). Also: potency is read from the fitted curve at half-maximal effect; nearly all actives have a fitted effect of over 30% in size. An outline of the steps: as §1
The nature of assay [17]: qHTS for identification of novel therapeutic agents for treatment of microphthalmiaassociated transcription factor (MiT) renal cell carcinoma (RCC) (AID 1963991; calls by dose curve; also: potency is read from the fitted curve at half-maximal effect). The following applies: CellTiter-Glo, 48 h; for z-score: stronger effect = lower value. Put shortly:
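Curves over 11 concentrations were fitted to CellTiter-Glo luminescence, scaled between empty wells (0%) and DMSO (100%) viability. Cells were UOK109, UOK124 and UOK145 TFE3-fusion RCC lines at 500/well, exposed 48 hours at 37 C.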

Setting [18] is: measured here: PEO1 parental Z-AUC.

Structures are written as SMILES. Inconclusive results are not listed. Activity calls are given as the source filed them. Unless noted, calls follow the shape of the dose curve; as a rule, active = well fitted cell-killing curve with a large enough effect; inconclusive = small, poorly fitted or top-dose-only effect, or effect the other way; inactive = no such curve, though single readings can be large or run the other way.

With `CNc1nccc(-c2cccnc2Oc2cc(C(=O)Nc3cccc(C(F)(F)F)c3)ccc2C)n1`, the Potency in assay [1] was 14800 nM (active); in assay [2] it was 1660 nM (active); in assay [3] it was 13200 nM (active); in assay [4], 16600 nM (active); in [5], 2350 nM (active); in [6], 2350 nM (active). The Potency in [7] was 5260 nM (active); in [8], 14800 nM (active); in assay [9] it was 6620 nM (active); in [10] it was 4180 nM (active); in assay [11], 18700 nM (active); in assay [12] it was 23500 nM (active). Moreover, the Z-AUC was 0.523 (inactive) in assay [13], -0.637 in assay [13] (setting [18]) and 0.0306 in assay [13] (measured here: PEO4 Z-AUC).
Take `Cc1cc(CN2CCN(c3c(Br)cnc4nc(-c5ccc(N6CCN(C)CC6)cc5)[nH]c34)CC2)no1`: the Potency in assay [1] is 5900 nM (active); in assay [2] it was 1050 nM (active); in assay [3], 4180 nM (active); in [14], 10500 nM (active); in assay [4] it was 16600 nM (active); in assay [5] it was 2350 nM (active). The Potency in assay [6] was 2090 nM (active); in assay [7], 3320 nM (active); in assay [8] it was 10500 nM (active); in assay [9] it was 6620 nM (active); in assay [10] it was 3320 nM (active); in [15], 18700 nM (active). The figures for the Potency in [11] and in assay [12] were 1050 nM (active) and 2960 nM (active), respectively. In addition, the Z-AUC in assay [13] was 0.133 (inactive); in assay [13] (setting [18]), 0.0389; in [13] (measured here: PEO4 Z-AUC), -0.2.
For `Cc1[nH]nc2ccc(-c3cncc(OC[C@@H](N)Cc4ccccc4)c3)cc12`, the Potency in assay [1] is 4690 nM (active); in [2] it was 33.2 nM (active); in assay [3], 2350 nM (active); in assay [14], 8330 nM (active); in assay [4], 59 nM (active); in [5], 935 nM (active). For the same compound, the Potency in assay [6] is 590 nM (active); in assay [7], 833 nM (active); in assay [8], 590 nM (active); in assay [9], 1180 nM (active); in assay [10], 526 nM (active); in [16] it was 5900 nM (active). Moreover, the Potency in assay [15] was 9350 nM (active); in [11], 1180 nM (active); in [12], 296 nM (active). The Z-AUC in assay [13] is -1.08 (inactive); in assay [13] (setting [18]), -1.59; in [13] (measured here: PEO4 Z-AUC), -1.81.
In the case of `Cn1cc(-c2[nH]c3cc(NC(=O)[C@H](N)C4CCCCC4)cc4c3c2C=NNC4=O)cn1`, the Potency is 4690 nM (active) in assay [1]; 6620 nM (active) in [2]; 1180 nM (active) in [3]; 18700 nM (active) in [4]; 209 nM (active) in assay [5]; 209 nM (active) in assay [6]. For the same compound, the Potency is 1870 nM (active) in assay [7]; 74.3 nM (active) in assay [8]; 372 nM (active) in assay [9]; 1050 nM (active) in [10]; 7430 nM (active) in assay [15]; 2640 nM (active) in assay [11]. Moreover, the Potency in [12] is 1320 nM (active). The Z-AUC in [13] is -0.173 (inactive); in assay [13] (setting [18]), -0.184; in assay [13] (measured here: PEO4 Z-AUC) it was -0.421.
For the compound `Cn1c2ccccc2c2c3c(c4c5ccccc5n(CCC#N)c4c21)CNC3=O`, the Potency in [1] is 3720 nM (active); in [2], 590 nM (active); in assay [3], 296 nM (active); in [4], 4690 nM (active); in [5], 526 nM (active); in assay [7], 2960 nM (active). Also, the Potency is 2640 nM (active) in [8]; 1870 nM (active) in [9]; 1870 nM (active) in assay [10]; 20900 nM (active) in assay [16]; 11800 nM (active) in assay [15]; 7430 nM (active) in [17] (TFE3-RCC UOK109 viability, active = Z-AUC below -0.8 in all three lines). For the same compound, the Z-AUC was -0.442 (inactive) in assay [13], -1.02 in [13] (setting [18]) and -1.08 in [13] (measured here: PEO4 Z-AUC). The z-score in assay [17] (TFE3-RCC UOK109 viability, measured here: UOK109 Z-AUC) is -0.993; in [17] (TFE3-RCC viability, measured here: UOK124 Z-AUC) it was -2.34; in [17] (TFE3-RCC viability, measured here: UOK145 Z-AUC) it was -1.2.
